From PubChem BioAssay
An excerpt weighted towards active compounds, which were near 12% of everything screened.
PLK1 PBD block – PLK1 (human) polo-box domain binding inhibition; Plk1 PBD binding of FITC phosphopeptide, fluorescence polarization; 360,000 tested, 2.8% active; P53350; AID 720504; Potency, µM, for the others: max response, negative = inhibition, actives largely listed as inhibitors; further: potency means the concentration at half of the fitted maximal effect; series mostly up to about 57 µM; on the % scale 0 is the no-effect control and ±100 the full control effect; nearly all actives have a fitted effect of over 65% in size
JMJD2A Tudor – blocks the human JMJD2A Tudor domain | O75164 | AlphaScreen JMJD2A-Tudor / H3K4me3 peptide binding | Potency, µM (highest dose often 114 µM), without a hit: at the top dose activity change, negative = inhibition, most hits filed as inhibitors | AID 504339 | 390,000 tested, 4.4% active; further: potency means the concentration at half of the fitted maximal effect; on the % scale 0 is the no-effect control and ±100 the full control effect; nearly all actives have a fitted effect of over 50% in size
PI5P4K alpha inh – PI5P4K alpha (human) kinase inhibition | P48426 | PI5P4Kalpha enzyme, ADP-Glo luminescence, 60 min; stronger effect = lower value | max response, % | 330,000 tested, 1.2% active | AID 652105; active means max response of -50% or lower; inconclusive means between -30% and -50%; inactive means -30% or higher; further: value at the top dose of about 77 µM; on the % scale 0 is the no-effect control and ±100 the full control effect
Target sequence (P48426 whole entry, looked up): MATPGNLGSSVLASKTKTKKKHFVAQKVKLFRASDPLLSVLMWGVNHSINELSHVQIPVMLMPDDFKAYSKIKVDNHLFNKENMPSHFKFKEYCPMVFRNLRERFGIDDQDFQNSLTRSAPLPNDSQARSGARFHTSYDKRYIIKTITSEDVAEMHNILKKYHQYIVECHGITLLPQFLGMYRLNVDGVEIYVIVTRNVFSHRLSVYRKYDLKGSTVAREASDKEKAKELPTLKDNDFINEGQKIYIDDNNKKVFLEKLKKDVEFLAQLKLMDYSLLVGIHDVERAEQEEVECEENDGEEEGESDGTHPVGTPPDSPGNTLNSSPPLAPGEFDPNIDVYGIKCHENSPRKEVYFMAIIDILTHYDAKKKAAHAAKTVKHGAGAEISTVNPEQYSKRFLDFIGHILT
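PI5P4Kalpha ADP-Glo assay; 5 microM ATP final; 60 min RT reaction; HEPES pH 7.4/EGTA/CHAPS, 5% DMSO; controls lacking substrate or enzyme; luminescent end-point.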
G9a block – G9a (human) methyltransferase inhibition; Q96KQ7; G9a H3K9 monomethylation, AlphaScreen, 2 h; Potency, µM (series often up to 102 µM), without a hit: at the highest dose activity, negative = inhibition, hits mostly inhibitors; 350,000 tested, 8.8% active; further: potency means the concentration at half of the fitted maximal effect; on the % scale 0 is the no-effect control and ±100 the full control effect; nearly all actives have a fitted effect of over 75% in size
Target sequence (Q96KQ7 913-1193 limits assumed): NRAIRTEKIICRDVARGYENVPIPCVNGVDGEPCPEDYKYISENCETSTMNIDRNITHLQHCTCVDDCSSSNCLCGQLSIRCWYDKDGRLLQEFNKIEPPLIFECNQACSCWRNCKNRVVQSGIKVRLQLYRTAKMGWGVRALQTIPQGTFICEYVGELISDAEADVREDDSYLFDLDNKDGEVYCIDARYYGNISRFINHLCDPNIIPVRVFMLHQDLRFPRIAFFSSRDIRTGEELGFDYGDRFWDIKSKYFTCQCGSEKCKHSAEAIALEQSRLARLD
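Step 1: enzyme (final 20 nM) with compound, 15 min RT. Step 2: substrate peptide 500 nM and SAM 20 uM, 2 h RT. Step 3: anti-H3K9me1 antibody and AlphaScreen beads, 10 min, then plate read.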
BAZ2B block – blocks human BAZ2B; Q9UIF8; AlphaScreen BAZ2B-H3K14Ac peptide displacement; Potency, µM (top dose mostly 114 µM), inactives show top-dose activity change, negative = inhibition, most hits filed as inhibitors; 360,000 tested, 4.4% active; further: potency means the concentration at half of the fitted maximal effect; on the % scale 0 is the no-effect control and ±100 the full control effect; nearly all actives have a fitted effect of over 60% in size
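BAZ2B 50 nM plus b-H3(5-23)K14Ac 50 nM, PBS pH 7.4/0.01% Tween-20, 30 min RT; compound added (max 110 uM), 30 min RT; streptavidin donor/Ni-chelate acceptor beads 10 ug/mL final, 20 min dark; AlphaScreen read.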
HP1b chromo inh – blocks HP1-beta chromodomain binding to methylated histone tails; P83916; AlphaScreen HP1-beta / biotin-H3K9me3 peptide binding; Potency, µM (series often up to 114 µM), inactives show top-dose activity change, negative = inhibition, hits mostly inhibitors; 390,000 tested, 0.56% active; AID 540317; further: potency means the concentration at half of the fitted maximal effect; nearly all actives have a fitted effect of over 70% in size
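HP1-beta protein (50 nM final) preincubated 30 min at room temperature with biotinylated H3(1-18)K9me3 peptide (50 nM) in PBS pH 7.4, 0.01% Tween-20, then compound added for 30 min. AlphaScreen streptavidin donor/nickel chelate acceptor beads (10 ug/mL final), 30 min dark, luminescence read.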
Starred values were filed as active, the others as inactive; ? = inconclusive; . = no result given; ! = a repeat was not active; [ ] = another dose, or the depositor's remark. Unless noted, the call rests on the fitted dose curve; in most records, active means well fitted curve in the direction sought with a large enough effect; inconclusive means small, poorly fitted or top-dose-only effect, or another doubt; inactive means no such curve, though single readings can be large; an effect the other way counts as inactive or inconclusive.

SMILES	PLK1 PBD block	JMJD2A Tudor	PI5P4K alpha inh	G9a block	BAZ2B block	HP1b chromo inh
COc1ccc(NC(C)c2ccccc2)cc1 (stereo not given)	-5.7%	50.1µM*	0.6	12.6µM*	39.8µM*	?
Cc1onc(-c2ccccc2)c1C(=O)OCC(=O)N1CCN(c2ccccc2)CC1	-16.6%	-22.4%	-1.6	-12.0%	1.4%	-5.2%
COc1cccc(-n2c(SCc3cc(=O)oc4cc(O)c(O)cc34)nc3ccccc3c2=O)c1	?	39.8µM*	-61.0*	?	35.5µM*	?
O=C(O)c1ccccc1NN=C1CCCCC1	-5.0%	?	-12.2	8.91µM*	-8.8%	6.8%
CC(=O)Nc1ccc(NC(=O)CCCn2nc(C)c3sc4ccccc4c3c2=O)cc1	.	-1.0%	.	-46.3%[59 µM]	3.5%	45.1%
Cc1cccn2c(=O)c3cc(C#N)c(=O)n(-c4nnc(SCc5ccc(Cl)cc5)s4)c3nc12	.	-5.0%	.	28.8%[59 µM]	7.9%	41.6%
CSc1nc(N)nc2c1ncn2CC(=O)N[C@H](CO)Cc1c[nH]c2ccccc12	-6.5%	-12.9%	-0.2	.	.	36.5%
N#C/C(=C\c1cccnc1)C(=O)Nc1cccc(Cl)c1	-29.1%	0.0%	0.7	-37.0%	-9.1%	24.1%
COc1ccc(/C(C)=N/NS(=O)(=O)c2ccccc2)c(OC)c1	3.0%	-6.9%	1.1	?	-11.0%	69.6%
Cc1cc2c(cc1C)N(C(=O)CSC1=NCCS1)C(C)(C)c1ssc(=S)c1-2	-4.9%	6.31µM*	.	5.01µM*	8.91µM*	?
Cc1cc(C)nc(NS(=O)(=O)c2ccc(NS(=O)(=O)c3ccccc3)cc2)n1	-0.5%	4.9%	.	5.4%	?	22.3%
Nn1c(-c2cccc(Br)c2)n[nH]c1=S	-16.7%	35.5µM*	?	2.24µM*	?	-10.0%
NCCc1cnc[nH]1	-13.5%	-20.7%	-0.5	8.44µM*!	?	32.0%
Cc1cccc(-c2nn(-c3ccccc3)cc2CNCCO)c1	.	10µM*	.	.	.	?
COc1ccccc1CNCC(=O)Nc1ccccc1-n1cccc1	0.0%	22.4µM*	3.7	10µM*	50.1µM*	?
COc1ccccc1Nc1nc(-c2sc(N)nc2C)cs1	-19.6%	?	-23.5	12.6µM*	?	?
COc1ccc(NCCNc2ccc(OC)cc2)cc1	-2.6%	?	.	8.6%[0.0925 µM]	50.1µM*	-18.2%
CC(=O)c1ccc(NC(=S)N2C(C)CCCC2C)cc1 (stereo not given)	.	.	.	50.1µM*	10.9%	.
Oc1ccccc1-c1nc(NC2CCCC2)c2ccccc2n1	2.2%	14.7%	4.9	-23.4%[2.33 µM]	34.5%	121.5%
Cc1ccc2nc(N3CC(C)OC(C)C3)nc(-c3ccccc3)c2c1 (stereo not given)	-0.7%	47.2%	-0.8	39.0%	29.5%[57.1 µM]	120.4%
CCOc1ccc2nc(N3CCCC(C(=O)NCCc4ccc(OCC)c(OCC)c4)C3)sc2c1 (stereo not given)	.	-5.1%	.	3.8%[59 µM]	-13.0%	37.3%
Cc1nn(Cc2ccc(F)cc2)c(Cl)c1/C=N/NC(=O)c1ccccc1	4.7%	11.0%	-4.1	-18.5%	-11.8%	21.3%
CN(C)S(=O)(=O)c1cccc(NC(=O)COC(=O)COc2ccc(Br)cc2)c1	26.7µM*	-16.9%[11.4 µM]	1.3	14.0%[12.7 µM]	-0.4%	12.0%
COc1ccc(NC(=O)C(C)n2nnc3sc(-c4ccccc4)cc3c2=O)cc1Cl (stereo not given)	.	79.4µM*	.	2.82µM*	-27.3%	?
O=C1/C(=C/c2ccncc2)SC(=S)N1Nc1ccccc1	5.32µM*	?	-11.2	31.6µM*	?	?
SMILES	PLK1 PBD block	JMJD2A Tudor	PI5P4K alpha inh	G9a block	BAZ2B block	HP1b chromo inh
COc1ccc(/C=c2\sc3nc(-c4ccccc4)c(-c4ccccc4)n3c2=O)cc1OC	-26.9%	-34.2%[11.4 µM]	-17.6	35.5µM*	?	12.9%
CCNC(=O)CSc1nc2ccccc2c(=O)n1OC	-4.8%	8.1%	-1.4	79.4µM*	0.2%	19.2%
CS(=O)(=O)N1CCN(C(=O)CCC2CCCC2)CC1	-8.6%	-3.2%	-1.8	-19.0%[59 µM]	-35.9%	24.1%
CCN(CC)Cc1ccc(OC)c(Cl)c1	3.3%	1.1%	3.1	1.6%	-12.3%	32.8%
COC(=O)C1=C(C)N(Cc2ccccc2)C(=O)N[C@H]1c1cccc(C(F)(F)F)c1	-11.0%	?	1.9	25.1%[59 µM]	-1.2%	28.2%
O=C(CC12CC3CC(CC(C3)C1)C2)NC1CC1	0.9%	11.6%	-4.6	.	.	35.7%
CN(C)S(=O)(=O)c1ccc(NC(=O)CSc2nnnn2C)cc1	-8.2%	-14.0%	1.1	31.6µM*	-16.8%	14.0%
Cc1cccc(Nc2ccncc2S(N)(=O)=O)c1	-8.5%	-15.9%	-6.8	.	.	-0.6%
Cc1cc(C)c2c(=O)n3c(nc2c1)C(Cc1ccccc1)NC(=O)c1cc2ccccc2cc1-3 (stereo not given)	3.4%	.	6.4	.	.	.
O=C(CCCN1C(=O)c2cccc3cccc(c23)C1=O)N1CCN(c2ccc(F)cc2)CC1	-12.2%	-22.6%[57.1 µM]	3.8	?	-36.5%	2.4%
CCOC(=O)c1c(NC(=O)COc2ccccc2Br)sc2c1CCCCC2	.	-5.2%	.	10µM*	14.2%	-6.3%
COc1cccc(OCCOc2ccc(/C=C3/SC(=S)NC3=O)cc2)c1	9.47µM*	56.2µM*	-84.9*	7.94µM*	44.7µM*	?
CC(C)C[C@@H](CNCC(=O)[C@H](C)NC(=O)c1[nH]cnc1C(=O)N[C@@H](C)CN)NC(=O)c1nc[nH]c1C(=O)N[C@@H](CO)C(=O)O	-8.8%	89.1µM*	1.4	.	.	26.8%
Cc1cnc(C(=O)N2CCCC(N3CCN(c4cccc(C(F)(F)F)c4)CC3)C2)cn1 (stereo not given)	1.2%	-23.4%	1.0	-68.7%	-14.5%	24.5%
O=C(CSc1ncc2c(n1)-c1ccccc1N(Cc1ccccc1)S2(=O)=O)Nc1ccccc1	.	-9.7%	.	10.5%[59 µM]	4.8%	2.2%
COC(=O)C1=C[C@@H](C(=O)OC)[C@@H]2C3=C(C(=O)C2(C)C)[C@H](C)n2c(=O)n(C)c(=O)n2[C@@H]3C1	.	-4.1%	.	.	.	38.0%
COc1cc(-c2nc(Cn3nnc(C(=O)Nc4ccccc4)c3C)c(C)o2)cc(OC)c1OC	.	?	.	?	-37.1%	?
Cc1c(Cl)cccc1Nc1ncccc1C(=O)O	?	25.1µM*!	1.7	-23.5%[12.7 µM]	-9.2%	7.4%
Cc1cnc2c(C(=O)O)cnn2c1	-2.1%	?	0.3	56.2µM*	?	?
